According to PubChem BioAssay AID720504 (National Center for Advancing Translational Sciences (NCATS), 2013):
The whole screen tested about 360,000 compounds, of which about 10,000 (2.8%) were called active. Not shown: some 4% with an inconclusive outcome. The sample holds actives, similar compounds and a random draw of the others, so the mix is not that of the screen. Calls come from the whole dose curve; as a rule, active = well fitted inhibition curve with a large enough effect; inconclusive = small, poorly fitted or top-dose-only effect; inactive = flat fitted curve, though single readings scatter.

The compounds below were run against Serine/threonine-protein kinase PLK1 (Homo sapiens) (UniProt P53350) (assay: qHTS for Inhibitors of PLK1-PDB (polo-like kinase 1 - polo-box domain): Primary Screen). Conditions: Plk1 PBD binding of FITC phosphopeptide, fluorescence polarization.
% is set by controls: 0 for no effect and ±100 for the full control effect; potency is the fitted concentration of half-maximal effect.
Note: nearly all actives have a fitted effect of over 65% in size.
Throughout, for max response, negative = inhibition: series mostly up to about 57 µM.

Serine/threonine-protein kinase PLK1 (Homo sapiens), sequence (P53350 whole entry, looked up, the tested form may be a part): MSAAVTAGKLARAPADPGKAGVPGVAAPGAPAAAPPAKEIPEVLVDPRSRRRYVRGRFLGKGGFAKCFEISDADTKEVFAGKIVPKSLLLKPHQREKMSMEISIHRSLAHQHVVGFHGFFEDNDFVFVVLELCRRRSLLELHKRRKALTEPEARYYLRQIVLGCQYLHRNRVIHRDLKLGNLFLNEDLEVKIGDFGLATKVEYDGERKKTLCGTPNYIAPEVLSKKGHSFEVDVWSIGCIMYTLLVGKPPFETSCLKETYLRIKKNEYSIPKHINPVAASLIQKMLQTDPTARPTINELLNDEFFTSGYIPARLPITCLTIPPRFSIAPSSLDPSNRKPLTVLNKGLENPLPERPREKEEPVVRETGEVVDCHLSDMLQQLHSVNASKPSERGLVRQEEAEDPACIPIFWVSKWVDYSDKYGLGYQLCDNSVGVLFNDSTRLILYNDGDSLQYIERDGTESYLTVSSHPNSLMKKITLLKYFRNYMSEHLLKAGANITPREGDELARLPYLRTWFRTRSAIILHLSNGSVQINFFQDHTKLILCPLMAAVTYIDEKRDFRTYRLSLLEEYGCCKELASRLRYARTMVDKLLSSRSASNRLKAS

SMILES	max response, negative = inhibition	Potency
Cc1ccc(C(=O)N2CCCc3ccccc32)c(Cl)c1	3.98% (inactive)	
Cc1ccc(CNC(=O)Nc2nnc([C@H]3C[C@H](O)[C@@H](CO)O3)s2)cc1	6.99% (inactive)	
CC(=O)Nc1ccc(C=Cc2ccc([N+](=O)[O-])cc2)cc1	-17.4% (inactive)	
CCCCc1ccc(S(=O)(=O)NC(=O)C2(C)CCN2C(=O)c2c(C)noc2C)cc1 (configuration not stated)	-12% (inactive)	
Cc1noc(C)c1NC(=O)N(C)C[C@@H]1Oc2cc(Br)ccc2S(=O)(=O)N([C@@H](C)CO)C[C@H]1C	2.61% (inactive)	
CCc1nnc(NC(=O)c2ccco2)s1	-6.68% (inactive)	
CC(C)c1nc(SCC(=O)Nc2cccc(C(=O)O)c2)c2c3c(sc2n1)CCCC3		42.3 µM (active)
COc1ccc(-c2cc(NC=O)c3ncc(-c4cccc(C(=O)N(C)C)c4)n3c2)c(OC)c1	-16.4% (inactive)	
CCCn1c(=N)n(CC(=O)c2ccc(Cl)c(Cl)c2)c2ccccc21	-14% (inactive)	
O=C(Nc1ccc(N2CCCC2=O)cc1)c1cncc(Br)c1	6.3% (inactive)	
COCOCCn1cc(CN2CCS(=O)(=O)N(Cc3ccc(-c4ccc(OC)cc4)cc3)C(CC(C)C)C2=O)nn1 (configuration not stated)	-17% (inactive)	
O=C(Nc1ccc(OCCO)cc1)c1csc([C@H]2C[C@H](O)[C@@H](CO)O2)n1	-5.62% (inactive)	
CS(=O)(=O)c1ccc2c(c1)SC1=NC(=O)/C(=C/c3ccco3)C(=N)N12	-3.25% (inactive)	
CN(C)/C=C1\C=C(c2ccccc2)OC1=O	-6% (inactive)	
CCOC(=O)C1(CCOC)CCN(Cc2cc3ccccc3s2)CC1		10.6 µM (active)
COCCn1c(SCC(=O)Nc2ccc(F)cc2F)nc2c(c1=O)SCC2	10.8% (inactive)	
COc1ccc(OC)c(C(O)c2ncc(-c3cccc(C(F)(F)F)c3)[nH]2)c1 (configuration not stated)	6.6% (inactive)	
COc1cc(/C=C2/C(=O)NN(c3ccc(F)cc3)C2=O)cc([N+](=O)[O-])c1O	-17.7% (inactive)	
COc1ccc(C(C)(O)c2nc(-c3ccc(C)c(C)c3)cs2)cc1 (configuration not stated)	-4.12% (inactive)	
COc1ccc(OC)c(C(=O)NC2CCCc3c2cnn3-c2cc(C)cc(C)c2)c1 (configuration not stated)	-4.63% (inactive)	
Cc1nc2c(OCc3ccc(Cl)cc3Cl)cccn2c1N(C)CC1CC1	-13% (inactive)	
CC1=CC(=C(C#N)c2nc3ccccc3s2)C=C(C)N1c1ccc(F)cc1F		21.2 µM (active)
CC(=O)Nc1cc(-c2ccc(N3CCN(C)CC3)cc2)cn2c(-c3cccc(C(=O)N(C)C)c3)cnc12	-2.75% (inactive)	

SMILES	max response, negative = inhibition	Potency
CN(Cc1c(F)cccc1Cl)C(=O)COC(=O)Cn1cnc2ccccc2c1=O	-0.103% (inactive)	
O=S1(=O)CC(N2CCN(CCO)CC2)CN1Cc1cn(Cc2cccc(Cl)c2)nn1 (configuration not stated)	-6.24% (inactive)	
O=C(CCc1[nH]c2ccccc2c1Sc1ccccc1)N(CCO)CCO		29.9 µM (active)
CCOc1ccccc1NC(=S)C(=C([O-])c1ccc2c(c1)OCCO2)[n+]1ccc(CC)cc1		26.7 µM (active)
NS(=O)(=O)c1ccc(CNC(=O)c2cccc(Oc3ccccc3)c2)cc1	-1.88% (inactive)	
O=C(NN=Cc1ccccc1O)NN=Cc1ccccc1O	-11.7% (inactive)	
COc1ccc(C(C#N)=C2C=CC(=NO)c3ccccc32)cc1	-0.254% (inactive)	
COc1ccc(NC(=O)C2C3CCC(O3)C2C(=O)O)cc1OC (configuration not stated)	4.35% (inactive)	
COCCCNC(=O)CN1CCN(Cc2ccccc2Cl)C1=O	-7.04% (inactive)	
OC[C@@H]1CN(Cc2ccncc2)C[C@H](n2cnc3c(N4CCN(c5ccccc5)CC4)ncnc32)O1	-12.1% (inactive)	
NC1=CC(=O)C(=O)c2cccnc21	-7.35% (inactive)	
O=C(N/N=C/c1cc2c(cc1Br)OCO2)C1COc2ccccc2O1 (configuration not stated)	6.15% (inactive)	
CCC(C)Sc1nc2c(c(=O)[nH]c(=O)n2C)n1CC(O)COc1cccc2ccccc12 (configuration not stated)		18.9 µM (active)
CC(=O)N1c2ccccc2N(Cc2ccc([N+](=O)[O-])cc2)C(=O)C1(C)C		29.9 µM (active)
CCCNC(=O)C1(C)CCN(C(=O)c2cc(F)ccc2C)C1 (configuration not stated)	-7.98% (inactive)	
COC(=O)c1cccc(N2C(=O)C3C4C=CC(CC4)C3C2=O)c1 (configuration not stated)	-4.67% (inactive)	
CN(C)c1cccc(NC(=O)c2ccc(-c3ccc(F)c(F)c3)c3ccoc23)c1	-11% (inactive)	
COc1cc2nnn(-c3ccncc3)c2cc1OC	-2.85% (inactive)	
O=C(C1CC(=O)N(c2ccc(F)cc2)C1)N1CCN(c2ccccc2)CC1 (configuration not stated)		18.9 µM (active)
C[C@H]1CN([C@@H](C)CO)C(=O)c2cc(-c3ccccc3F)cnc2O[C@H]1CN(C)C(=O)C1CCOCC1	-20.8% (inactive)	
CC1=NN(C(=O)c2ccc(Br)cc2)C(O)(c2ccccc2)C1 (configuration not stated)	-4.08% (inactive)	
CC(=O)OC(COc1ccc(F)cc1)Cn1cnc2ccccc21 (configuration not stated)		37.7 µM (active)
CC(C)C[C@@H]1Cc2[nH][nH]c(=O)c2[C@H](CCc2ccccc2)O1	-16.3% (inactive)	

SMILES	max response, negative = inhibition	Potency
Brc1ccc2nc(-c3ccccc3)c(Cc3ccccc3)n2c1	-6.3% (inactive)	
O=C(Nc1ccc2c(c1)CCC2)c1cccc(S(=O)(=O)Nc2ccccc2Cl)c1	-7.42% (inactive)	
COc1ccc(-c2ccc(CN3C(CC(C)C)C(=O)N(Cc4cn(CC5CCCCC5)nn4)CCS3(=O)=O)cc2)cc1 (configuration not stated)	-10.4% (inactive)	
COc1ccccc1CNC(=O)c1cc(-c2cc(F)ccc2OC)n[nH]1	-1.03% (inactive)	
COc1ccc(Nc2cc(=O)oc3ccccc23)cc1	-6.94% (inactive)	
O=C(Cc1ccc2c(c1)CCCC2)Nc1ccccc1Cl		16.8 µM (active)
Nc1nnn(CC(=O)N/N=C/c2ccc(O)cc2)n1	-3.01% (inactive)	
CCCCCn1nnnc1-c1nc2cc3ccccc3cc2[nH]c1=O	-6.28% (inactive)	
COc1ccccc1-n1c(=S)[nH]c2c(sc(=S)n2-c2ccc(C)cc2C)c1=O		6.7 µM (active)
OC(c1ccccc1)c1nc(/C=C/c2ccc(C(F)(F)F)cc2)cs1 (configuration not stated)	-1.28% (inactive)	
CC(=O)Nc1cncc(-c2ccccc2CO)n1	3.65% (inactive)	
Cc1ccc(CN2CC(N3CCC(Cc4ccccc4)CC3)CS2(=O)=O)cc1 (configuration not stated)	-6.9% (inactive)	
Cc1cccc(NC(=S)N2CCC(c3nc4ccccc4s3)CC2)c1	-1.09% (inactive)	
Cc1cccnc1C(NC(=O)C1CCN(Cc2ccc(Cl)c(Cl)c2)CC1)c1ccc(Cl)cc1 (configuration not stated)	-6.41% (inactive)	
O=C(Nc1cccc(Cc2ccccc2)c1)Nc1ccc2nc([C@@H]3O[C@H](CO)[C@@H](O)[C@H](O)[C@H]3O)[nH]c2c1	-5.78% (inactive)	
Cc1ccc(NC(=O)C2CCCN2S(=O)(=O)c2cccc3cccnc23)c(C)c1 (configuration not stated)	-3.33% (inactive)	
Cc1coc2c(O)cc3c(c12)OC1(N2CCCCC2)C(=O)NCCCC31 (configuration not stated)		15 µM (active)
N#CCCN1CCN(S(=O)(=O)c2ccc(S(=O)(=O)N3CCCC3)cc2)CC1	-6.31% (inactive)	
CCc1nc2c(OCCC3CCCCC3)cccn2c1N(C)C(=O)c1ccco1	-5.85% (inactive)	
Cn1cnc(S(=O)(=O)N2C[C@@H](O)COC[C@@H]3O[C@H](CC(=O)NC4CCC4)CC[C@H]32)c1	-0.717% (inactive)	
CN1C(=O)C(CC(=O)Nc2ccccc2)S/C1=N/c1nccs1 (configuration not stated)		26.7 µM (active)
Cc1ccc(C(=O)Nc2c(C#N)c(C)c(C)n2Cc2ccccc2)cc1	-3.45% (inactive)	
O=C(c1ccc(CS(=O)Cc2ccccc2Cl)o1)N1CCN(c2ccccc2)CC1 (configuration not stated)	-18.2% (inactive)	

SMILES	max response, negative = inhibition	Potency
CNc1cnc(-c2cc(OC)c(OC)c(OC)c2)cn1	-14% (inactive)	
CN(C(=O)COC(=O)Cc1ccccc1[N+](=O)[O-])C1CCS(=O)(=O)C1 (configuration not stated)	1.07% (inactive)	
O=C(C(=O)N1CCN(c2ccccc2)CC1)c1ccc2c(c1)OCO2	-10.2% (inactive)	
COc1cc(C2/C(=C(\O)c3ccc4c(c3)CC(C)O4)C(=O)C(=O)N2Cc2ccco2)ccc1O (configuration not stated)	-6.21% (inactive)	
Cc1ccc(CSCC2Nc3ccc(C(=O)N4CCN(c5ccc(F)cc5)CC4)cc3NC2=O)cc1 (configuration not stated)		8.44 µM (active)
CC(C)c1ccc2c(c1)c(SC(C)(C)C)c(CC(C)(C)C(=O)O)n2Cc1ccc(Cl)cc1		16.8 µM (active)
COc1cccc(-n2nc(C(=O)N3CCN(Cc4ccccc4)CC3)c3ccccc3c2=O)c1		29.9 µM (active)
COc1ccc(N2C(=O)CC(SC(C)C)C2=O)cc1 (configuration not stated)	-4.56% (inactive)	
CC[C@@H]1CC2=C(C(=O)OC(C)(C)O2)[C@@H](CC)O1	0.545% (inactive)	
COc1ccc(NC(=O)C(c2ccncc2)n2c(=O)c(-c3cc4ccccc4[nH]3)nc3ccccc32)cc1 (configuration not stated)	12.4% (inactive)	
O=C(c1ccc(CSc2ccccc2)cc1)N1CCCCCC1	-2.73% (inactive)	
COc1ccc(CNC(=O)C2CCN(S(=O)(=O)N3CCOCC3)CC2)cc1	3.12% (inactive)	
COc1ccc2oc(=O)cc(-c3cc4ccccc4o3)c2c1		26.7 µM (active)
CCOC(=O)C(Sc1ncc(C#N)c(N)n1)C(C)C (configuration not stated)		11.9 µM (active)
COc1cccc(-n2c(=S)sc3c(=O)n(-c4ccccc4OC)c(SCC4OCCO4)nc32)c1	4.69% (inactive)	
CCc1nc2c(OCCOc3ccccc3)cccn2c1N(C)C(=O)c1ccccc1F	-11.2% (inactive)	
CC(=O)OC[C@@H]1CN(Cc2ccccc2)C[C@H](n2cnc3c(NCc4ccco4)ncnc32)O1	1.29% (inactive)	
O=C(COc1ccc(Br)cc1)OCC(=O)c1ccc[nH]1	-8.67% (inactive)	
COc1ccc(C(=O)c2c(C)c(CCC#N)n3ccccc23)c(OC)c1		29.9 µM (active)
CCOc1ccc(S(=O)(=O)NCCC(=O)NNC(=O)c2ccc(F)cc2)cc1	-14.6% (inactive)	
N#Cc1cccc(CN2CCC(=O)N(CCO)CC2)c1	-6.69% (inactive)	
Cc1cc(C(=O)COC(=O)c2cccs2)c(C)n1-c1c(C)n(C)n(-c2ccccc2)c1=O		29.9 µM (active)
CCc1nc2ccc(C(=O)NCc3ccc(OC)cc3)cn2c1N(CC)Cc1cccc(Br)c1	-13.2% (inactive)	
